# Source: the supplement of paper PMC10849652
# The full data set covers some 8,800 targets. This sample favours those with a hit. About 0.5% of all pairs of compound and target were hits. A number with no mark means an inactive call.
# Columns and labels:
# Assay in all cases: log2 fold change, soluble protein after heating vs DMSO (PISA); higher = thermal stabilisation; K562 lysate, 10 uM; active = over 0.2 and 3.5 SD of the protein, either way, in both replicates (recomputed)
# vemurafenib = compound: CCCS(=O)(=O)Nc1ccc(F)c(C(=O)c2c[nH]c3ncc(-c4ccc(Cl)cc4)cc23)c1F [vemurafenib]
# Outline: (§1)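 Dounce homogenisation of K562 pellets in PBS pH 7.4 with 1 mM MgCl2 produced a crude extract, used at 1 mg/mL protein. Exposure to 10 μM compound lasted 30 min, and aliquots were then heated for 3 min across 48°C-58°C, pooled and brought to 0.5% NP-40 at 4°C. The supernatant after 21,000xg for 90 min was quantified by TMTpro 16plex LC-MS/MS with channel sums equalised. Duplicate values are given as log-two fold change in thermal stability relative to solvent controls.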
# [1] = compound: CCCS(=O)(=O)Nc1ccc(F)c(C(=O)c2c[nH]c3ncc(Cl)cc23)c1F
# Outline: as §1
# barasertib = compound: CCN(CCCOc1ccc2c(Nc3cc(CC(=O)Nc4cccc(F)c4)[nH]n3)ncnc2c1)CCOP(=O)(O)O [barasertib]
# Outline: as §1
# [2] = compound: CC[C@@H]1C(=O)N(C)c2cnc(Nc3ccc(C(=O)NC4CCN(C)CC4)cc3OC)nc2N1C1CCCC1
# Outline: as §1
# volasertib = compound: CC[C@@H]1C(=O)N(C)c2cnc(Nc3ccc(C(=O)N[C@H]4CC[C@H](N5CCN(CC6CC6)CC5)CC4)cc3OC)nc2N1C(C)C [volasertib]
# Outline: as §1
# [3] = compound: CCn1c(C(=O)N(C2CC2)C2CC2)cc2c3c(ncn3C)c(Nc3cc(C)n(C)n3)nc21
# Outline: as §1
# [4] = compound: CCn1cc(-c2ccnc3[nH]c(-c4cccc(CN(C)C)c4)cc23)c(-c2ccc(NC(=O)N(C)C)cc2)n1
# Outline: as §1
# [5] = compound: CN1CCC(CNc2ccc3ncc(-c4cccc(OC(F)(F)F)c4)n3n2)CC1
# Outline: as §1
# sotrastaurin = compound: CN1CCN(c2nc(C3=C(c4c[nH]c5ccccc45)C(=O)NC3=O)c3ccccc3n2)CC1 [sotrastaurin]
# Outline: as §1
# alvocidib = compound: CN1CC[C@H](c2c(O)cc(O)c3c(=O)cc(-c4ccccc4Cl)oc23)[C@H](O)C1 [alvocidib]
# Outline: as §1
# Tubastatin A = compound: CN1CCc2c(c3ccccc3n2Cc2ccc(C(=O)NO)cc2)C1 [Tubastatin A]
# Outline: as §1
# [6] = compound: CNC(=O)C1=CC=CC=C1NC2=NC(=NC=C2Cl)NC3=C(C=C(C=C3)N4CCOCC4)OC
# Outline: as §1
# defactinib = compound: CNC(=O)c1ccc(Nc2ncc(C(F)(F)F)c(NCc3nccnc3N(C)S(C)(=O)=O)n2)cc1 [defactinib]
# Outline: as §1
# encorafenib = compound: COC(=O)N[C@@H](C)CNc1nccc(-c2cn(C(C)C)nc2-c2cc(Cl)cc(NS(C)(=O)=O)c2F)n1 [encorafenib]
# Outline: as §1
# [7] = compound: COC(=O)[C@H](CCSC)NC(=O)C1=C(C=C(C=C1)NC[C@H](CS)N)C2=CC=CC=C2
# Outline: as §1
# alisertib = compound: COc1cc(Nc2ncc3c(n2)-c2ccc(Cl)cc2C(c2c(F)cccc2OC)=NC3)ccc1C(=O)O [alisertib]
# Outline: as §1
# [8] = compound: COc1cc2nc(-c3cc(F)ccc3O)nc(N[C@@H]3CNC[C@H]3C(C)(C)O)c2cc1OC
# Outline: as §1
# gefitinib = compound: COc1cc2ncnc(Nc3ccc(F)c(Cl)c3)c2cc1OCCCN1CCOCC1 [gefitinib]
# Outline: as §1
# saracatinib = compound: CN1CCN(CCOc2cc(OC3CCOCC3)c3c(Nc4c(Cl)ccc5c4OCO5)ncnc3c2)CC1 [saracatinib]
# Outline: as §1
# [9] = compound: CNc1nc(-c2ccc3c(N)n[nH]c3c2)cc(N2C[C@@H](C(=O)NC3CCCCC3)CC[C@H]2C)n1
# Outline: as §1
# UniProt P49356, sequence (P49356 whole entry, looked up): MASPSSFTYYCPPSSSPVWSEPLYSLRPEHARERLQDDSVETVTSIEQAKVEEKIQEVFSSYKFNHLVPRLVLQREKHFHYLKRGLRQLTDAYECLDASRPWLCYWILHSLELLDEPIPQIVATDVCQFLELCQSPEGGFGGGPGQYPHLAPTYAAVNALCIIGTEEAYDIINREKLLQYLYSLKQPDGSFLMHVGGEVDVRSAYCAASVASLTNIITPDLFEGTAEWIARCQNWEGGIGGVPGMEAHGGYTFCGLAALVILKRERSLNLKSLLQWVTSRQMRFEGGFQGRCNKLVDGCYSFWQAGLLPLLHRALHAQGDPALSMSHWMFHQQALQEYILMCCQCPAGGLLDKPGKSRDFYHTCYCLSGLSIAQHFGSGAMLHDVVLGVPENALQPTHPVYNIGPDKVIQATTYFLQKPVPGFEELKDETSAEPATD
# UniProt Q9BQI3, sequence (Q9BQI3 whole entry, looked up): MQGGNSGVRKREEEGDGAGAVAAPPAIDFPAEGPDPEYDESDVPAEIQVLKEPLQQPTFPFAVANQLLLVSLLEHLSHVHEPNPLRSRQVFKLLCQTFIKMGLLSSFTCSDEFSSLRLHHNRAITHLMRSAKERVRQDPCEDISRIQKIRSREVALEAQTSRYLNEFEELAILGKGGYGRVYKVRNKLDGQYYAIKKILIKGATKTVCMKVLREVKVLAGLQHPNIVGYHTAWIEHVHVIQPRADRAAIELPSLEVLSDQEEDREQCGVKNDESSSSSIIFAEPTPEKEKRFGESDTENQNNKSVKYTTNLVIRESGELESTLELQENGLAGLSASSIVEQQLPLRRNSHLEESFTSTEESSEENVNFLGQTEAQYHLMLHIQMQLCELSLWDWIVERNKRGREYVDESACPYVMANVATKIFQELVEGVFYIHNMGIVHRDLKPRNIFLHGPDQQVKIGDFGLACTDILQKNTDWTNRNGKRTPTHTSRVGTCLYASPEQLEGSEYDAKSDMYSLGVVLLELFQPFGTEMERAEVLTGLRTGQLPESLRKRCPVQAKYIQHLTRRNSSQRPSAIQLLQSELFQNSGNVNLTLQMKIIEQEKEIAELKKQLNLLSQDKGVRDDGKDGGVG
# UniProt P85037, sequence (P85037 whole entry, looked up): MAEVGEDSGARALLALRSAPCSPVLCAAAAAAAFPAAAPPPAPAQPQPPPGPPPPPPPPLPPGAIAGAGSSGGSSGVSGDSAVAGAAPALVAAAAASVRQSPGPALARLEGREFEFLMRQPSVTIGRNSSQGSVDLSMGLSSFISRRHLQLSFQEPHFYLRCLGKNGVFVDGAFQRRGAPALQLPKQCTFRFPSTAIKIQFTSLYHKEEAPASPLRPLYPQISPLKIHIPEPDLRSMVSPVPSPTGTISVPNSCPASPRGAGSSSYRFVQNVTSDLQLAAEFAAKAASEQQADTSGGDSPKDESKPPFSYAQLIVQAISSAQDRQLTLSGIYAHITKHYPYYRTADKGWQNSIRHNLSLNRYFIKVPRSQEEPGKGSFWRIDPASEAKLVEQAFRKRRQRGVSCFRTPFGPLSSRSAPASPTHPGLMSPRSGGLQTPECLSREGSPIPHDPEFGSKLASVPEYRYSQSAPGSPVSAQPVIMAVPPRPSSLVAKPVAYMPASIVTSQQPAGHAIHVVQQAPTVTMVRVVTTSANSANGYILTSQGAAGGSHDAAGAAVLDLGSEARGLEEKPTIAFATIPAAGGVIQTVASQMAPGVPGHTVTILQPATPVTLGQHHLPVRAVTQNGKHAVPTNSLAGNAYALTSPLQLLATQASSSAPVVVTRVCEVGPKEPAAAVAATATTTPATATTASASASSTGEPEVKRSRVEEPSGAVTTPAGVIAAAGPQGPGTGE
# UniProt Q96EK7, sequence (Q96EK7 whole entry, looked up): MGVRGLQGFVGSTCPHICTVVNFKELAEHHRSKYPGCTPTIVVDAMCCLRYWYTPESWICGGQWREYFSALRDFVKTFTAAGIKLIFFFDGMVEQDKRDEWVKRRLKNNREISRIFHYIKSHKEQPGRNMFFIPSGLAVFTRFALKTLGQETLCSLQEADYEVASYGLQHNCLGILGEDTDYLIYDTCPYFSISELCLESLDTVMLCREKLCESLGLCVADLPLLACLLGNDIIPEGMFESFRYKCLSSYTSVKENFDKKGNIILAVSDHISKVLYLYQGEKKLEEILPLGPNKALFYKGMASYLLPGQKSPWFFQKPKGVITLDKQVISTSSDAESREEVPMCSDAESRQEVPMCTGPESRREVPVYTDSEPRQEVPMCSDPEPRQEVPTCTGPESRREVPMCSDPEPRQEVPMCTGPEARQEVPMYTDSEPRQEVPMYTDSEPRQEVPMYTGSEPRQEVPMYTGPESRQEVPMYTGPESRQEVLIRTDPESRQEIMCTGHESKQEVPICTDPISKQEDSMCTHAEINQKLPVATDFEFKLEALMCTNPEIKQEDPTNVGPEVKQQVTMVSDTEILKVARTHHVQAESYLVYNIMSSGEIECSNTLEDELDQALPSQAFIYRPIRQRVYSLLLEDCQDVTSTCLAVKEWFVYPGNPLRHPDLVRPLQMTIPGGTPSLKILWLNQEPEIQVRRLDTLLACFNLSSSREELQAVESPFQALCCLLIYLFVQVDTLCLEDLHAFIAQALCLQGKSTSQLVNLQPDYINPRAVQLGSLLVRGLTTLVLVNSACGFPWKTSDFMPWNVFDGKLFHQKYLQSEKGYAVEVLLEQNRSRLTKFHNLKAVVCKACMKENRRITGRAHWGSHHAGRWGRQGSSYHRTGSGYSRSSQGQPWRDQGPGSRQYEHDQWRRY
# UniProt Q96RT1, sequence (Q96RT1 whole entry, looked up): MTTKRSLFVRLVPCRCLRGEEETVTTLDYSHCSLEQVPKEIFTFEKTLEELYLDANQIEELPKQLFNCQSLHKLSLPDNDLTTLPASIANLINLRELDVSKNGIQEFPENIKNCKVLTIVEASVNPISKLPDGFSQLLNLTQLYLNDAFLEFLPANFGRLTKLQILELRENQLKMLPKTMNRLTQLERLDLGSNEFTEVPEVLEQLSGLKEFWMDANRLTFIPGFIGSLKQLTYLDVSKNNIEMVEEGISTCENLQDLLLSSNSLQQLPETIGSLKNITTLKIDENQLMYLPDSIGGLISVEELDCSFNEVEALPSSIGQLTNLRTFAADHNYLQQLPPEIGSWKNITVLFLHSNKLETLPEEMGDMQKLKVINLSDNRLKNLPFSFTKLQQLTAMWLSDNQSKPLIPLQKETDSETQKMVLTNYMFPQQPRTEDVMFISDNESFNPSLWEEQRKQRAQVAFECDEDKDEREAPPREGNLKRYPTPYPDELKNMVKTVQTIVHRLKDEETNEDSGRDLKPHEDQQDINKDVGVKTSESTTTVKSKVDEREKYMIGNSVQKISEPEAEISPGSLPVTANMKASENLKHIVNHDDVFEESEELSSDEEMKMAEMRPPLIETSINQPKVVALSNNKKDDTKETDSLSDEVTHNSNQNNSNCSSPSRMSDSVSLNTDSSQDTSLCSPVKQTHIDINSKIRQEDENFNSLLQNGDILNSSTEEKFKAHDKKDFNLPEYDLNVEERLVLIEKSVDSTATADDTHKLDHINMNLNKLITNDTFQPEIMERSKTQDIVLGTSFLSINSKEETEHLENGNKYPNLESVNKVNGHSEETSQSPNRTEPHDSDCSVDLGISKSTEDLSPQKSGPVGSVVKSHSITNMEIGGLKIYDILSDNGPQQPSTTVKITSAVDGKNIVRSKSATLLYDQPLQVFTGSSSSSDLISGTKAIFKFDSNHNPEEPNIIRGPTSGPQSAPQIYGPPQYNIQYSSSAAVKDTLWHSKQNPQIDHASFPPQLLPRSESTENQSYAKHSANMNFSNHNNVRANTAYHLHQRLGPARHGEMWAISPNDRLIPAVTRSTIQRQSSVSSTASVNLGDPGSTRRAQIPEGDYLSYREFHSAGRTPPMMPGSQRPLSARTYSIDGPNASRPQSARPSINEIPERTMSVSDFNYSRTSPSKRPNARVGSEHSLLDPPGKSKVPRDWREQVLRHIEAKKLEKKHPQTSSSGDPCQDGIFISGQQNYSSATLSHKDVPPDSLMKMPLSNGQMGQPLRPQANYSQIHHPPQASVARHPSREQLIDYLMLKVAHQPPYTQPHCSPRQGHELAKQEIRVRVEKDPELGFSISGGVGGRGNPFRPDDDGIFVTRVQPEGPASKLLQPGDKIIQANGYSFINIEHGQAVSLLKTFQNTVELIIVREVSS
# UniProt Q96G46, sequence (Q96G46 whole entry, looked up): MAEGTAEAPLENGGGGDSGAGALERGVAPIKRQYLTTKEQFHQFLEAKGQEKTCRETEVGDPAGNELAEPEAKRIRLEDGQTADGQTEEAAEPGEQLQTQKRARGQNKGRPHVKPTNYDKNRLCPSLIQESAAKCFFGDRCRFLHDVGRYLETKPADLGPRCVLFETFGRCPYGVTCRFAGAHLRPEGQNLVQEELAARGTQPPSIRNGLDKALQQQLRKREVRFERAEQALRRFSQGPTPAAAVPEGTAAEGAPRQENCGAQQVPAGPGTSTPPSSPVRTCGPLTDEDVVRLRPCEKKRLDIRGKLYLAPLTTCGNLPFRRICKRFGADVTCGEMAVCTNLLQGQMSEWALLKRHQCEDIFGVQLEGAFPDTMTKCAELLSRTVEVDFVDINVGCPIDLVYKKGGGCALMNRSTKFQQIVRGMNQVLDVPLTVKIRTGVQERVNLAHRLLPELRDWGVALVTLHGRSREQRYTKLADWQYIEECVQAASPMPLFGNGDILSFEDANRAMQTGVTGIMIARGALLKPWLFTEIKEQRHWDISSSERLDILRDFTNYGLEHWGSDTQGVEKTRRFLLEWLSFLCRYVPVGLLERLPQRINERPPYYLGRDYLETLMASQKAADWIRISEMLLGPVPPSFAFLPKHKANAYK
Target,log2 fold change (vemurafenib),log2 fold change [1],log2 fold change (barasertib),log2 fold change [2],log2 fold change (volasertib),log2 fold change [3],log2 fold change [4],log2 fold change [5],log2 fold change (sotrastaurin),log2 fold change (alvocidib),log2 fold change (Tubastatin A),log2 fold change [6],log2 fold change (defactinib),log2 fold change (encorafenib),log2 fold change [7],log2 fold change (alisertib),log2 fold change [8],log2 fold change (gefitinib),log2 fold change (saracatinib),log2 fold change [9]
FAT2 (UniProt Q9NYQ8),0.213,0.19,-0.001,0.016,-0.097,0.089,-0.487,0.248,0.125,-0.214,-0.083,-0.123,-0.034,-0.092,0.104,-0.023,0.043,0.013,–,–
ERBIN isoform 8 (UniProt Q96RT1),0.038,0.015,-0.004,0.068,-0.013,0.338 (active),-0.028,0.1,0.032,-0.01,0.031,0.025,-0.031,0.013,-0.029,-0.028,-0.001,0.03,-0.001,-0.028
FNTB (UniProt P49356),0.055,-0.009,-0.036,0.285 (active),0.005,0.037,-0.036,0.016,0.042,-0.003,0.048,-0.019,0.026,-0.046,0.131,-0.034,-0.007,-0.031,0.016,-0.056
DUS3L (UniProt Q96G46),-0.055,0.004,-0.038,-0.025,0.005,-0.043,0.246 (active),-0.048,0.033,0.076,-0.065,-0.012,-0.023,0.091,-0.024,-0.02,0.036,-0.005,0.021,0.001
EIF2AK1 (UniProt Q9BQI3),-0.004,-0.05,0.019,-0.016,-0.287 (active),-0.002,-0.001,-0.037,0,0.044,-0.044,0.068,-0.021,-0.004,0.041,-0.004,0.122,0.101,-0.019,-0.028
FOXK1 (UniProt P85037),-0.01,0.008,0.025,-0.007,-0.019,0.013,-0.014,0.026,-0.012,-0.037,-0.116,0.025,0.003,0.009,0.09,0.016,0.014,0.003,0.005,0.059
FAM120B (UniProt Q96EK7),0.001,0.045,-0.009,0.01,-0.029,0.033,-0.011,-0.085,0.008,-0.005,-0.063,0.016,0.073,0.029,0.034,-0.007,-0.001,0.021,0.005,-0.02
GAMT (UniProt Q14353),0.037,0.045,0.112,0.036,0.007,0.011,0.003,-0.029,0.018,0.025,-0.059,0.055,0.068,-0.028,0.039,0.018,-0.021,-0.035,-0.014,0.038
